SW480 rerep: DNA re-replication induction in SW480 cells | hit rate 1.8% among 340,000 | SW480 DNA re-replication, Hoechst DNA content imaging, 48 h | Potency, µM (titrated, usually from 46.1 µM), hits mostly activators; further: nearly all actives have a fitted effect of over 55% in size
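Quantitative HTS format with DMSO vehicle controls; 48 hr drug incubation at 37 C, then 40 min Hoechst staining and scanning imager measurement at 405 nm excitation.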
Vif-APOBEC3F blk: blocks the Vif interaction with APOBEC3F; hit rate 0.2% among 390,000; Potency, µM (doses to about 46.1 µM); HeLa A3F-eYFP + Vif (tagged APOBEC3F with the HIV-1 protein that degrades it), YFP fluorescence increase; further: nearly all actives have a fitted effect of over 65% in size
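HeLa cells stably expressing Vif plus C-terminally eYFP-tagged A3F were seeded, incubated overnight at 37 deg C, dosed with compound, incubated overnight again at 37 deg C. Yellow fluorescence (Ex 488/Em 500-530) reported blocked Vif-mediated A3F-eYFP degradation.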
Giardia killer: kills Giardia lamblia | hit rate 0.15% among 340,000 | activity change, % at 7.66 µM, hits read low | Giardia lamblia trophozoite viability; in the data active means activity change below about -80%; inconclusive means between about -30% and that limit;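 further: parasites exposed to compound for two days anaerobically before the ATP read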
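Viability, read as ATP luminescence: trophozoites at 100 cells/well, compound added, 48 hrs anaerobic at 37 deg C, then 15-30 min room-temperature development before reading.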
IL-1B inflam inh: inflammasome signaling inhibition, IL-1 beta readout; AID 743279; activity change, % at 57.5 µM; THP-1 LPS/ATP IL-1B secretion, AlphaLISA, 16 h; active compounds read low; hit rate 4.7% among 360,000; in the data active means activity change below about -50%; inconclusive means mostly about -30% to -49%
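THP-1 cells pretreated 1 hr with compounds (up to 57.5 uM final), then stimulated with LPS (250 ng/mL final) plus ATP (1.25 mM final); secreted IL-1B measured by AlphaLISA after 16 hr, decreased signal indicating inhibition.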
MCF10A rereplic: DNA re-replication induction in MCF 10a cells | hit rate 2.9% among 350,000 | MCF 10A DNA re-replication, Hoechst nuclear intensity, 48 h | Potency, µM (doses to about 46.1 µM), hits mostly activators; further: nearly all actives have a fitted effect of over 50% in size
Vif-A3G inh: blocks the Vif interaction with human APOBEC3G | Q9HC16 | Potency, µM (top dose mostly 46.1 µM), hits mostly inhibitors | hit rate 0.076% among 410,000 | HeLa A3G-eYFP + Vif (tagged APOBEC3G with the HIV-1 protein that degrades it), YFP fluorescence, overnight | AID 602310; further: nearly all actives have a fitted effect of over 60% in size
Target sequence (Q9HC16 whole entry, looked up): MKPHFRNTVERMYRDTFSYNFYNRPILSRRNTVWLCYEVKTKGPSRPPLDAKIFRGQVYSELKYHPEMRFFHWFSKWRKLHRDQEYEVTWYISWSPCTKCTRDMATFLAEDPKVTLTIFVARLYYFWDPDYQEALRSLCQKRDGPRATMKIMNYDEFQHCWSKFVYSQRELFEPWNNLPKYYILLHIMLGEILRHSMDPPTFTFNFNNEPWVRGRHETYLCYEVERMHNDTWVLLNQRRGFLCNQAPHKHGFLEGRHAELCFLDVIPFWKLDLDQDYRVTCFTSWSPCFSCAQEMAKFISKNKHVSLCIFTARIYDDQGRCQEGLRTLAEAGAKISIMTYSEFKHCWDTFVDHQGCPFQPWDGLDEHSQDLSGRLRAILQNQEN
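HeLa cells stably expressing Vif and C-terminally eYFP-tagged A3G, seeded overnight at 37 deg C, then exposed to compound by pintool overnight at 37 deg C. Rise in yellow fluorescence (Ex 488/Em 500-530, Acumen) marks blocked Vif-driven A3G degradation.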
Hits are given with their value; - = inactive; ? = inconclusive; . = no result given; ! = not confirmed by another sample; [ ] = dose if it differs, or a comment. Shown are actives, neighbours in structure and some others; about 6.9% of the full set was active somewhere. Unless noted, the call rests on the fitted dose curve; in most records, active means well fitted curve in the direction sought with a large enough effect; inconclusive means small, poorly fitted or top-dose-only effect, or another doubt; inactive means no such curve, though single readings can be large; an effect the other way counts as inactive or inconclusive.

SMILES	SW480 rerep	Vif-APOBEC3F blk	Giardia killer	IL-1B inflam inh	MCF10A rereplic	Vif-A3G inh
CCOc1ccc2nc(C)cc(Nc3ccccc3OCC)c2c1	.	-	.	.	.	-
CCOC(=O)CN1C(=O)CSc2ccc(S(=O)(=O)N3CCCC3)cc21	-	-	-	-52	-	-
Cc1ccc(C(=O)c2cn(Cc3ccccc3)c3nc(C)ccc3c2=O)cc1	.	-	.	.	.	-
COC(=O)c1ccc(NC(=O)CC2C(=O)N(c3cccc(F)c3)C(=O)N2CC(C)C)cc1 (centres undefined)	.	-	.	.	.	-
O=C(NCc1ccc2c(c1)OCO2)c1nc(S(=O)(=O)Cc2ccccc2)ncc1Cl	?	-	-	-104	?	-
COc1ccc(S(=O)(=O)N2CCCCC2)cc1NC(=O)c1ccc([N+](=O)[O-])o1	2.91µM	-	-94.9	.	2.31µM	-
C=C1C(=O)[C@]23C[C@H]1CCC2[C@]1(C)CCC[C@@](C)(C(=O)O)C1C[C@@H]3O (some centres undefined)	.	.	.	-121	.	-
O=S(NCc1ccco1)C12CC3CC(CC(C3)C1)C2 (centres undefined)	-	-	-	-	21µM	-
COc1ccccc1C(=O)Nc1ccccc1OCc1cc(=O)n2ccccc2n1	.	-	.	.	.	-
CC(=O)Nc1ccn(C2OC(C(COC(C)=O)NC(=O)C(Cc3ccccc3)NC(=O)OC(C)(C)C)C(OC(C)=O)C2OC(C)=O)c(=O)n1 (centres undefined)	.	.	-	.	.	-
CCn1ncc(C2=NOC(C(=O)NCc3ccc(OC)cc3)C2)c1C (centres undefined)	?	-	-	-	?	?
CC(C)(C)c1ccc(Oc2nc3ccccn3c(=O)c2/C=C(\C#N)c2nc3ccccc3[nH]2)cc1	.	?	.	.	.	-
Cc1cccc(N2CCN(S(=O)(=O)c3ccc4oc(=O)c5ncn(C)c5c4c3)CC2C)c1 (centres undefined)	.	-	.	.	.	-
CCOc1ccc(NS(=O)(=O)c2ccc3[nH]cc(C(=O)N(C)C4CCCCC4)c(=O)c3c2)cc1	.	-	.	.	.	-
CCCN(CCC)CC(O)Cn1c2ccccc2c2ccccc21 (centres undefined)	?	-	-	-75.2	-	-
COc1cc(OC)c(Nc2ncnc3onc(-c4cccc(Cl)c4)c23)cc1Cl	.	-	.	.	.	-
O=C1C(=O)C(c2ccc(O)cc2O)Oc2cc(O)cc(O)c21 (centres undefined)	.	.	-	.	.	-
CC(=O)c1ccc(-c2cc(C3C4C=CCC(C)C4C(=O)N3Cc3ccccc3)ccc2F)cc1 (centres undefined)	.	.	-	.	.	-
Cc1nc2ccc(C(=O)Nc3cccc(OCC(=O)N(C)C)c3)cn2c1N(C)CC1CCCCC1	.	.	.	-51	.	-
Cc1cnc(/C=C/c2ccc(N(C)C)cc2)cn1	.	.	.	.	.	-
O=C(Cc1c(F)cccc1Cl)Nc1nc2ccccc2s1	-	-	-	-57	?	-
CCN1CCN(Cc2ccc(NC(=O)c3cc(NC(=O)c4cncc(-c5cccs5)c4)cc(OC)c3)cc2C(F)(F)F)CC1	?	-	-	-104!	23µM	-
Nc1ccc(S(=O)(=O)NCC(=O)OC2CCOC2=O)cc1[N+](=O)[O-] (centres undefined)	-	-	-	-	-	-
O=C(CC1SC(=Nc2ccc(OC(F)F)cc2)N(CCN2CCOCC2)C1=O)Nc1ccc(F)cc1F (centres undefined)	-	-	-	-63.3	-	-
O=C(CSc1nc2ccsc2c(=O)n1Cc1ccccc1F)NCc1ccccc1Cl	.	-	.	.	.	-
SMILES	SW480 rerep	Vif-APOBEC3F blk	Giardia killer	IL-1B inflam inh	MCF10A rereplic	Vif-A3G inh
N#CC1=C(N)C2=CCCC[C@H]2[C@H](c2ccc(Br)cc2)C1(C#N)C#N	?	?	-	-95	16µM	?
COc1ccc(OC)c(NC(=O)CSc2nncc3ccccc23)c1	?	-	-	-	-	-
c1ccc2c(c1)CCN(c1nc3cc4c(cc3s1)OCCO4)C2	-	-	?	-58	15µM	-
CCOc1ccc(/C=C/c2[nH]c(=O)[nH]c(=O)c2[N+](=O)[O-])cc1	-	-	-	-	?	-
CNC(=O)C[C@@H](N)C(=O)N[C@@H](C(=O)N[C@@H]1C(=O)N2[C@@H]1SC(C)(C)[C@@H]2C(=O)O)c1ccc(O)cc1	-	.	.	.	-	.
COc1cnc(-c2ccccn2)nc1NC(C)C	6.5µM	-	-	-	23µM	-
Cc1ccc(S(=O)(=O)c2cc3cc(C(=O)Nc4ccc(C)cc4C)ccc3oc2=O)cc1	.	-	.	.	.	-
CC(C)COc1nc2ccccc2nc1C(C#N)C(=O)NC1CCCCC1 (centres undefined)	-	-	-	-	5.8µM	-
N#Cc1c(-c2ccc(Cl)cc2)c(C#N)c(=O)n(N)c1N	-	-	-	-	-	-
CCCCC[C@H](O)/C=C/C1C(=O)C=C[C@H]1C/C=C\CCCC(=O)OC (some centres undefined)	-[9.22 µM]	-	-	-102	18µM	?
